As usually defined, the inhibition is the relative decrease from the control value, in per cent.

The structures appear in SMILES notation. Calls of active or inactive are those of the source.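 Rule for the calls, unless noted: active = visual image review flags a hit and inhibition of aggregation exceeds 20%; inconclusive = visual hit but inhibition at or below 20%; inactive = no hit on visual image review.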 Where a SMILES comes first, the peptide text is derived from it. The star is where a group is joined. Boc = CC(C)(C)OC(=O)*

Consider 13 molecules from PubChem BioAssay.

Assay [1] is described as follows: inhibitors of TNFa-induced NFkB p65 translocation, primary screen, imaging, HUVEC, MLSMR starter and 10KST1 sets (AID 438;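 active = inhibition above 20% together with a positive visual image hit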;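 note: compound added about 3h40 before a 20 min TNFalpha stimulation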;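 for inhibition: signal is the nuclear over cytoplasmic p65 intensity ratio per well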). Particulars: HUVEC TNFa-induced p65 nuclear translocation; cell count: measured here: nuclei count (cytotoxicity indicator), at 2.08 µM; inhibition: at 2 µM, stronger effect = higher value, 0% TNFa-plus-vehicle, 100% no-TNFa wells.
Assay [2] in a line: inhibitors of mutant huntingtin aggregation, primary screen, imaging, exon1htt(103Q)mCFP cells, high-content imaging (AID 483).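 For nuclei count: percent of the per-plate median nuclei count of sample wells.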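 Note: compound exposure lasted 3 days before fixation.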 To be noted: exon1htt(103Q)mCFP cell line, aggregate imaging, at 2 µM; inhibition of aggregation: stronger effect = higher value; nuclei count: measured here: cell count, toxicity.
Assay [3] in a line: inhibitors of E-selectin induction by TNFa, primary screen, imaging, HUVEC, immunofluorescence, MLSMR starter and 10KST1 sets (AID 487;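 active = visually confirmed hit in the image check and inhibition above 20%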;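 for inhibition: signal is fraction of cell area covered by stained E-selectin grains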;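 for nuclei count: 100% = median nuclei count of all wells on the same plate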). To be noted: HUVEC TNFalpha-induced E-selectin immunofluorescence imaging, at 2 µM; inhibition: stronger effect = higher value; nuclei count: measured here: cell number, toxicity.
Assay [4] has as its target Voltage-gated potassium channel subunit beta-2 (Rattus norvegicus) (UniProt P62483). The assay can be described thus: KvBeta enzyme negative modulators, primary screen, biochemical, NADPH fluorescence (AID 622;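 active = fluorescence slope higher than the sample average by over 3 SD, cut at about -0.22 in these data, passing the limit was not always enough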;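 note: slope of raw intensity against log time taken from 70 to 1610 s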). To be noted: recombinant KvBeta, 4-cyanobenzaldehyde reduction, at 10 µM, stronger effect = higher value.
Assay [5] has the same target. The experiment in a line: KvBeta positive modulators, primary screen, biochemical, NADPH fluorescence (AID 623;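 active = NADPH fluorescence slope more negative than the mean of all samples by about 3 SD, 99.7% confidence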;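 note: fluorescence intensity change per second fitted from 20 to 320 s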). To be noted: Recombinant KvBeta, NADPH fluorescence decrease slope, 10 min; at 10 µM; stronger effect = lower value.
Assay [6] deals with Alpha-2C adrenergic receptor (Homo sapiens) (UniProt P18825). The assay can be described thus: modulators of alpha2C/GIRK thallium flux, primary screen, cell-based, HEK293 alpha2C/GIRK1/2 (AID 624;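 active = fluorescence slope after compound addition differing from the mean of all screened samples at 99.7% confidence, in either direction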;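 note: slope of fluorescence ratio to pre-addition baseline per second over 15 to 24 s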). Particulars: thallium flux BTC fluorescence, at 10 µM, actives lie on both sides.
Sequence of Alpha-2C adrenergic receptor (Homo sapiens) (P18825 whole entry, looked up): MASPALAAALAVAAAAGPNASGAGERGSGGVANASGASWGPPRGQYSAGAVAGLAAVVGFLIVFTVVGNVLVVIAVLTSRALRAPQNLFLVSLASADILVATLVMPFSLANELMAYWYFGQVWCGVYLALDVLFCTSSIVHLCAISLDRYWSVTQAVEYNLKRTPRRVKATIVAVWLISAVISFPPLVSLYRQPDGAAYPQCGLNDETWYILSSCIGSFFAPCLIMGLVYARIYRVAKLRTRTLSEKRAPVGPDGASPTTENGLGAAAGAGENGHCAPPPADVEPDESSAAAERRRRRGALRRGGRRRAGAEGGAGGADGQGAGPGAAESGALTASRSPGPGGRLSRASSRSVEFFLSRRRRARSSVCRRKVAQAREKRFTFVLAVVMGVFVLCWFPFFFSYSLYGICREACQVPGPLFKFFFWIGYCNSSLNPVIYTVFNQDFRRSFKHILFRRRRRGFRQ
Assay [7] is described as follows: inhibitors of Sendai virus-induced IRF3 signaling, primary screen, TLR/RLR signaling modifier project, cell-based, Sendai virus stimulus, luciferase, 10K MLSCN set (AID 602276;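 active = inhibition at or above 50% at 10 µM; inactive = inhibition below 50%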;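 note: firefly luciferase from ISG56 promoter only with Renilla not read in this screen; 0% = Sendai virus plus DMSO and 100% = medium plus DMSO without virus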). Particulars: HEK293 RL24 IRF3 luciferase reporter, at 10 µM, stronger effect = higher value.
A short description of assay [8]: inhibitors of poly I:C-induced TLR3 signaling, primary screen, cell-based, poly I:C stimulus, luciferase, 10K MLSCN set (AID 602277;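 active = inhibition of the reporter signal at or above 50%; inactive = inhibition below 50%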). Particulars: HEK293-TLR3 RL24 IRF3 luciferase reporter, at 10 µM, stronger effect = higher value. Background: A reporter such as luciferase makes a cellular process visible.

Sequence of Voltage-gated potassium channel subunit beta-2 (Rattus norvegicus) (P62483 whole entry, looked up): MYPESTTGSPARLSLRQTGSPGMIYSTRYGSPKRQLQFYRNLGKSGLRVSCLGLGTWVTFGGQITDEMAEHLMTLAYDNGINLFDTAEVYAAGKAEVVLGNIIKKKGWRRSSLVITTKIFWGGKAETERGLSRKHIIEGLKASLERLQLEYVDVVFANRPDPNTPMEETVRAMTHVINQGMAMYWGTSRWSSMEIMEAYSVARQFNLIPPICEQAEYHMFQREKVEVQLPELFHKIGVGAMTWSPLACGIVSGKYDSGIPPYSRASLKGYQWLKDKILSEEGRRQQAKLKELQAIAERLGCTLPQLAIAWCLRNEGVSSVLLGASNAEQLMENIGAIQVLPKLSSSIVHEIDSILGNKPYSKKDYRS

On to `CC(NC(=O)OC(C)(C)C)C(=O)N1CCCC1C(=O)NC(Cc1ccccc1)C(N)=O` (stereo not drawn) (Boc-Ala-Pro-Phe-NH2; configuration not given here), for which the cell count in assay [1] was 220. Also, the inhibition is 9.7% (inactive) in assay [1], -30.7% (inactive) in assay [3], 19.8% (inactive) in assay [7] and 22.4% (inactive) in assay [8]. Also, the inhibition of aggregation in assay [2] is -15.1% (inactive). Besides, the nuclei count in assay [2] was found to be 85.5%; in assay [3], 93.1%. Besides, the fluorescence slope in assay [4] is -0.498 (inactive). Also, the NADPH fluorescence slope in assay [5] was -3.8e-06 (inactive). In assay [6], the slope was 0.00536 (inactive).
`COc1ccc(CCNC(=O)c2ccc(N3CCCC3=O)cc2)cc1OC`: in assay [1], the cell count was 472. Also, the inhibition in assay [1] is -19% (inactive); in assay [3], -26% (inactive); in assay [7], 8.09% (inactive); in assay [8], 20.6% (inactive). Besides, the inhibition of aggregation in assay [2] is 43.9% (active). In addition, the nuclei count was determined as 62.2% in assay [2] and 89.1% in assay [3]. Moreover, the fluorescence slope in assay [4] is -0.453 (inactive). In assay [5], the NADPH fluorescence slope is -0.000105 (inactive). In addition, the slope in assay [6] was 0.00604 (inactive).
On to `CC(C)C1C2=C(CC(C)(C)CC2=O)ON1c1ccccc1` (stereo not drawn), for which the cell count in assay [1] amounted to 444. Also, the inhibition is 0.5% (inactive) in assay [1], -51.2% (inactive) in assay [3], 14.4% (inactive) in assay [7] and 16.5% (inactive) in assay [8]. Further, the inhibition of aggregation in assay [2] was 9.1% (inactive). In addition, the values for the nuclei count in assay [2] and in assay [3] were 86.8% and 115%, respectively. Also, in assay [4], the fluorescence slope was -0.476 (inactive). The NADPH fluorescence slope in assay [5] is -4.4e-05 (inactive). The slope in assay [6] is 0.0045 (inactive).
As to `Cc1cc(C)cc(-n2nnc(C(=O)NCc3ccco3)c2N)c1`, the cell count in assay [1] amounted to 500. Also, the inhibition in assay [1] was 0.2% (inactive); in assay [3], -36.2% (inactive); in assay [7], -5.79% (inactive); in assay [8], 100% (active). Besides, the inhibition of aggregation in assay [2] is -20.1% (inactive). For the same molecule, the figures for the nuclei count in assay [2] and in assay [3] were 119% and 107%, respectively. Further, in assay [4], the fluorescence slope is -0.557 (inactive). In addition, the NADPH fluorescence slope in assay [5] is -1.1e-05 (inactive). For the same molecule, in assay [6], the slope is 0.00643 (inactive).
In the case of `Cc1cc(C)n(CC(=O)O)n1`, the cell count in assay [1] stood at 341. Moreover, the inhibition in assay [1] is -1.8% (inactive); in assay [3] it was -49.5% (inactive); in assay [7], 12.8% (inactive); in assay [8] it was 18.3% (inactive). Besides, the inhibition of aggregation in assay [2] is -4.2% (inactive). Besides, the nuclei count is 102% in assay [2] and 121% in assay [3]. Moreover, in assay [4], the fluorescence slope is -0.317 (inactive). The NADPH fluorescence slope in assay [5] is -5.4e-05 (inactive). The slope in assay [6] was 0.0047 (inactive).
`c1ccc(CCn2nnnc2CN2CCN(C3CCCC3)CC2)cc1`: the cell count in assay [1] is 290. The inhibition in assay [1] is -15.4% (inactive); in assay [3] it was -40.7% (inactive); in assay [7] it was -0.279% (inactive); in assay [8] it was 20.4% (inactive). Moreover, the inhibition of aggregation in assay [2] was -9.3% (inactive). In addition, the nuclei count came out at 112% in assay [2] and 118% in assay [3]. The fluorescence slope in assay [4] was -0.604 (inactive). For the same molecule, the NADPH fluorescence slope in assay [5] was -4.3e-05 (inactive). In addition, in assay [6], the slope is 0.0058 (inactive).
Regarding `COc1ccccc1NC(=O)NCCCN1CCN(c2cccc(Cl)c2)CC1`, in assay [1], the cell count is 628. For the same molecule, the inhibition in assay [1] was -11.6% (inactive); in assay [3], -47.7% (inactive); in assay [7] it was -24.8% (inactive); in assay [8], -19.5% (inactive). For the same molecule, the inhibition of aggregation in assay [2] was 13.1% (inactive). In addition, the nuclei count in assay [2] was 112%; in assay [3], 118%. The fluorescence slope in assay [4] was -0.556 (inactive). Moreover, the NADPH fluorescence slope in assay [5] was 1e-05 (inactive). Also, the slope in assay [6] is 0.00548 (inactive).
Consider `COC(=O)[C@H](C)NC(=O)NCc1ccc(F)cc1`, for which, in assay [1], the cell count was found to be 589. For the same molecule, the inhibition was -23.8% (inactive) in assay [1], -131% (inactive) in assay [3], 6.37% (inactive) in assay [7] and -35.7% (inactive) in assay [8]. In assay [2], the inhibition of aggregation was 24.3% (inactive). Moreover, the nuclei count in assay [2] stood at 100%; in assay [3] it was 96.1%. In assay [4], the fluorescence slope was -0.622 (inactive). Also, the NADPH fluorescence slope in assay [5] is -1.3e-05 (inactive). The slope in assay [6] was 0.00843 (inactive).
Consider `COCCn1c(-c2ccco2)nc2nc3ccccc3nc21`, for which the cell count in assay [1] was determined as 237. For the same molecule, the inhibition was 1.6% (inactive) in assay [1], -4.2% (inactive) in assay [3], -0.433% (inactive) in assay [7] and -3.38% (inactive) in assay [8]. In addition, the inhibition of aggregation in assay [2] was 23.4% (inactive). The results for the nuclei count in assay [2] and in assay [3] were 69.1% and 98.9%, respectively. In assay [4], the fluorescence slope is -0.255 (inactive). In addition, the NADPH fluorescence slope in assay [5] was -2.3e-05 (inactive). In addition, the slope in assay [6] was 0.00377 (inactive).
Regarding `CC(=O)Nc1ccc(S(=O)(=O)NCc2csc(-c3cccnc3)n2)cc1`, in assay [1], the cell count is 356. Also, the inhibition was -10.2% (inactive) in assay [1], -19.2% (inactive) in assay [3], 9.95% (inactive) in assay [7] and 22.2% (inactive) in assay [8]. In addition, the inhibition of aggregation in assay [2] is -11.8% (inactive). The nuclei count in assay [2] is 108%; in assay [3] it was 101%. The fluorescence slope in assay [4] is -0.511 (inactive). Also, the NADPH fluorescence slope in assay [5] is -3.4e-05 (inactive). For the same molecule, in assay [6], the slope is 0.00545 (inactive).
With `c1ccc(Cc2ccc(OCCn3cncn3)cc2)cc1`, the cell count in assay [1] is 755. For the same molecule, the inhibition in assay [1] was -5.6% (inactive); in assay [3] it was -68.7% (inactive); in assay [7], -18.4% (inactive); in assay [8] it was -0.13% (inactive). Further, in assay [2], the inhibition of aggregation was -15.5% (inactive). For the same molecule, the nuclei count worked out at 102% in assay [2] and 108% in assay [3]. Also, the fluorescence slope in assay [4] is -0.477 (inactive). The NADPH fluorescence slope in assay [5] is 1.2e-05 (inactive). Further, the slope in assay [6] was 0.00592 (inactive).
As to `Cc1ccc(N2CCN(C(=S)c3ccc(N(C)C)cc3)CC2)cc1`, the cell count in assay [1] is 411. Besides, the inhibition in assay [1] is -38.4% (inactive); in assay [3] it was -90.7% (inactive); in assay [7] it was -12.6% (inactive); in assay [8], -63.7% (inactive). Besides, the inhibition of aggregation in assay [2] was -2.2% (inactive). The results for the nuclei count in assay [2] and in assay [3] were 85.8% and 98.3%, respectively. Moreover, the fluorescence slope in assay [4] was -0.595 (inactive). The NADPH fluorescence slope in assay [5] was -2.7e-05 (inactive). Besides, the slope in assay [6] was 0.00418 (inactive).
Regarding `COc1cccc(C2CC(c3ccc(C)cc3)n3nc(N)nc3N2)c1` (stereo not drawn), the cell count in assay [1] is 510. Further, the inhibition in assay [1] is -0.9% (inactive); in assay [3], -34.1% (inactive); in assay [7] it was 9.08% (inactive); in assay [8] it was 24.7% (inactive). Also, the inhibition of aggregation in assay [2] was -5.2% (inactive). For the same molecule, the nuclei count in assay [2] and in assay [3] was 106% each time. Also, the fluorescence slope in assay [4] is -0.615 (inactive). Moreover, the NADPH fluorescence slope in assay [5] was -2.8e-06 (inactive). In assay [6], the slope was 0.00794 (inactive).
